PubChem BioAssay (NCI)
This is part of a sample that, as a whole, favours compounds with a hit. Of some 83,000 tested, about 20% had one in any assay.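 Testing used 96-well plates and a 48-hour single-concentration exposure. Example: -40 means 40% of the starting cells died.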 Values without a mark were called inactive. Activity calls are given as the source filed them. How the source made its calls: active means growth percent below 10; inactive means the rest.

Tests used:
Experiment in all cases: NCI-60 one-dose screen, 48 h (100 = growth as untreated, 0 = no growth, -100 = all killed)
Details in all cases: 10 µM unless noted
HCT-15 colon = tested on: HCT-15 colon
HT29 colon = tested on: HT29 colon
SNB-75 CNS = tested on: SNB-75 CNS
SNB-19 CNS = tested on: SNB-19 CNS
U251 CNS = tested on: U251 CNS
PC-3 prostate = tested on: PC-3 prostate
SK-MEL-5 melanoma = tested on: SK-MEL-5 melanoma
UACC-62 melanoma = tested on: UACC-62 melanoma
LOX IMVI melanoma = tested on: LOX IMVI melanoma
SK-MEL-28 melanoma = tested on: SK-MEL-28 melanoma

SMILES | growth (HCT-15 colon) | growth (HT29 colon) | growth (SNB-75 CNS) | growth (SNB-19 CNS) | growth (U251 CNS) | growth (PC-3 prostate) | growth (SK-MEL-5 melanoma) | growth (UACC-62 melanoma) | growth (LOX IMVI melanoma) | growth (SK-MEL-28 melanoma)
CNCc1cccnc1 | 108% | 85.7% | 104% | 115% | 99.6% | 89% | 106% | 108% | 98.2% | 120%
C/C(=C\c1ccn(-c2ccc(N)cc2)n1)[C@@H]1C[C@@H]2O[C@]2(C)CCC[C@H](C)[C@H](O)[C@@H](C)C(=O)C(C)(C)[C@@H](O)CC(=O)O1 | 20% | 15.4% | 3.99% (active) | 33.3% | 25.9% | 13.2% | 10.9% | 19.7% | 29.5% | 59.4%
COC(=O)[C@@H](C)C[C@H](Cc1ccccc1)NC(=O)c1csc([C@@H](C[C@H](C(C)C)N(C)C(=O)[C@@H](NC(=O)[C@H]2CCCCN2C)C(C)C)OC(C)=O)n1 | 15% | 5.25% (active) | 5.98% (active) | 65.6% | -1.97% (active) | 7.77% (active) | -50.2% (active) | 41.7% | 14.2% | 39.2%
CC1(C)N=C(N)N=C(N)N1c1cccc(CCCCc2ccc(Cl)c(S(=O)(=O)F)c2)c1 | 66.6% | 12.5% | 62.2% | 45.9% | 35.3% | 24.1% | 16.4% | 15.3% | 16.5% | 70.2%
Cc1cc(-c2nc3cc(F)ccc3[se]2)cc(F)c1N | 38.2% | 62.5% | 91.9% | 97.2% | 98.7% | 72.7% | 81% | 85.7% | 90% | 121%
O=C(O)CNC(=O)C(Cl)(Cl)Cl | 96% | 97.1% | 85.1% | 100% | 84.8% | 91.6% | 99% | 102% | 99% | 96.6%
CCCCCCCCCCCCCC[P+](CCCCCC)(CCCCCC)CCCCCC | 7.54% (active) | -58.2% (active) | -31.4% (active) | 8.99% (active) | -68.4% (active) | -78.1% (active) | -100% (active) | -28.1% (active) | -68.5% (active) | -97.8% (active)
O=C1NC(=O)C(=Cc2cn(C(=O)c3ccccc3)c3ccccc23)C(=O)N1 | 101% | 97% | 73.1% | 97.6% | 102% | 79.4% | 92.3% | 85.9% | 90.8% | 111%
Cc1cc(N(CCCl)CCCl)ccc1C=Nc1cccnc1 | 84.4% | 91.6% | 60.2% | 81.2% | 76.1% | 63.1% | 77.5% | 46.6% | 71.6% | 97.5%
O=C1C(Cl)=C(N2CCOCC2)C(=O)c2ccccc21 | 71.5% | 116% | 102% | 116% | 67% | 71.9% | 92% | 105% | 76.7% | 118%
CC[C@H](C)[C@H](NC(=O)[C@H]1CCCCN1C)C(=O)N(C)[C@H](C[C@@H](OC(C)=O)c1nc(C(=O)NC23CC(C(=O)OC)(C2)C3)cs1)C(C)C | 6.1% (active) | -9.84% (active) | 15% | 29% | 6.7% (active) | 23.6% | -65.7% (active) | 44.3% | 4.9% (active) | 60.8%
COc1cc(C=C2c3ccccc3C(=O)c3ccccc32)ccc1OCCCCOc1cc2c(cc1OC)C(=O)N1CCCC1C=N2 (stereo not given) | -75.6% (active) | -64.6% (active) | -90.9% (active) | -89.2% (active) | -100% (active) | -45.9% (active) | -92.4% (active) | -90.1% (active) | -100% (active) | -82.8% (active)
CC(C)(C)N1CC1C#N (stereo not given) | 99.6% | 105% | 98.3% | 97.2% | 100% | 103% | 105% | 104% | 101% | 110%
